Data from ChEMBL document CHEMBL3433997, “St. Jude Leishmania screening dataset” (2016).

Assays:
Assay type in all cases: functional
[1] = target: Solute carrier family 2, facilitated glucose transporter member 1 (Homo sapiens) (UniProt P11166); assay: ST_JUDE_LEISH: Cytotoxicity at 2uM final concentration against transgenic Leishmania Mexicana promastigotes LmGLUT1 that are glucose transport deficient and complemented with the human glucose transporter GLUT1. Activity is measured by DNA content using SYBR green in vitro
[2] = target: Hexose transporter 1 (Plasmodium falciparum) (UniProt O97467); assay: ST_JUDE_LEISH: Cytotoxicity at 2uM final concentration against transgenic Leishmania Mexicana promastigotes LmPfHT that are glucose transport deficient and complemented with the Plasmodium falciparum hexose transporter. Activity is measured by DNA content using SYBR green in vitro
[3] = target: Glucose transporter (Leishmania mexicana) (UniProt O61059); assay: ST_JUDE_LEISH: Cytotoxicity at 2uM final concentration against transgenic Leishmania Mexicana promastigotes LmGT2 that are glucose transport deficient and complemented with the L. Mexicana glucose transporter 2. Activity is measured by DNA content using SYBR green in vitro

Chain of Solute carrier family 2, facilitated glucose transporter member 1 (Homo sapiens) (P11166 whole entry): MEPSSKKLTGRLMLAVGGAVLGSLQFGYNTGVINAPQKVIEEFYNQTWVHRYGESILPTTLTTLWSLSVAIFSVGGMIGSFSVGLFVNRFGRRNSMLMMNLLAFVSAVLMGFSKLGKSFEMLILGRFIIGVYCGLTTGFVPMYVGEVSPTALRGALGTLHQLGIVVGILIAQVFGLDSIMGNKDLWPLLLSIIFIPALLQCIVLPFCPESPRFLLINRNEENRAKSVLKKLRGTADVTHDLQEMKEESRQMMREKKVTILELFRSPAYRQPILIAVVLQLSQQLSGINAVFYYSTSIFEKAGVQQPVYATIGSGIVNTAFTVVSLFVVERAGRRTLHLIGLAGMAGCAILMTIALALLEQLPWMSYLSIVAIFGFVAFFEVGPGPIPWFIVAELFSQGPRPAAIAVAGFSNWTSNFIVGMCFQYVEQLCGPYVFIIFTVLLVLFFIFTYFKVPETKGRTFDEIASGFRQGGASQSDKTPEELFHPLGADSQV

| Compound | inhibition [1] [%] | inhibition [2] [%] | inhibition [3] [%] |
| --- | --- | --- | --- |
| Cc1cnccc1/C=C/c1cccc(OCCCN2CCc3ccc(S(C)(=O)=O)cc3CC2)c1 | 2.21 | 2.58 | 2.19 |
| COc1cccc(C(=O)Nc2ccc(Nc3nc(C)cc(N(C)C)n3)cc2)c1OC | 2.81 | 4.32 | 1 |
| O=C(NCCN1CCCC1)N1CCCN(c2ncnc3cc(-c4ccc(F)cc4)sc23)CC1 | -1.05 | -2.33 | 4.44 |
| Cc1cc(N[C@@H](CC(C)C)C(=O)NCCOc2ccccc2)nc(NCCOc2ccccc2)n1 | 3.79 | 1.16 | 17.1 |
| CN(C)CCCn1cncc1-c1ccc2ncnc(Nc3ccc4c(cnn4Cc4ccccc4)c3)c2c1 | 1.25 | 1.38 | 1.35 |
| CC(=O)CCc1ccc(OCCN(Cc2ccccc2C(F)(F)F)c2ccc(C#N)c(C(F)(F)F)c2)cc1 | 3.66 | 4.24 | 2.73 |
| O=c1cc(NCCC(CNCc2ccoc2)NCc2cc(Br)cc(Br)c2)[nH]c2ccccc12 (centres undefined) | 6.77 | 6.66 | 9.4 |
| COc1ccc(CNCc2ccc(-c3cccc(-c4nc5ccccc5[nH]4)c3)cc2)cc1 | 5.98 | 6.56 | 2.14 |
| CCCCCN1CCCC(CNS(=O)(=O)c2cccc(C(=O)Nc3ccc(C(F)(F)F)cc3)c2)C1 (centres undefined) | 0.67 | -0.91 | -0.09 |
| O=C(/C=C/c1ccc(Cl)cc1)NCCCCCN1CCCN(C(=O)Nc2cccc(Cl)c2)CC1 | -2.75 | -1.85 | -1.25 |
| N=C(N)NC(=O)Nc1cc(F)c(Cl)c(Br)c1 | 3.49 | 4.05 | -2.83 |
| CCCN(CCC)S(=O)(=O)c1ccc(C(=O)N2CCC(C(=O)OCC)CC2)cc1 | 6.42 | 5.73 | 5.48 |
| Cc1ccc(Nc2nc(C)cc(NCc3ccc(-n4ccnc4)cc3)n2)cc1 | 5.83 | 10.8 | 10.4 |
| COc1ccc(Nc2nccc(-c3ccc4ccnc(NCCCCN)c4c3)n2)cc1 | -0.78 | -1.84 | -4.14 |
| CC(C)N1CCN(C(CN2CCN(CCCOc3ccc4ccccc4c3)CC2)c2ccc(F)cc2)CC1 (centres undefined) | 1.8 | 1.79 | -0.76 |
| CC(=O)Nc1nc(C(=O)Nc2cccc(-c3ccc(-c4nc5cccc(C)c5[nH]4)s3)c2)cs1 | 6.86 | 11.9 | 8.32 |
| COc1ccc(-c2ccc(NC(=O)c3cccc(C#N)c3)cc2)cc1CN1CCNCC1 | 9.28 | 5.74 | 4.28 |

| Compound | inhibition [1] [%] | inhibition [2] [%] | inhibition [3] [%] |
| --- | --- | --- | --- |
| COc1ccc(C2CCN(CCN3CCC(NC(=O)c4ccc(-c5cccc(C(F)(F)F)c5C(F)(F)F)cc4)CC3)CC2)c(OC)c1 | 0.36 | 1.29 | -0.58 |
| O=[N+]([O-])c1c(O)nc2c(c1O)CCC2 | 4.52 | 4.36 | 4.11 |
| Cc1ccc(NC(=O)Nc2ccc(Cl)cc2)cc1-c1ccc(C(=O)Nc2ccncc2)cc1 | 2.15 | 1.58 | 0.65 |
| COc1cc2nc(N3CCC(CNC(=O)c4ccc(-c5ccc(C#N)cc5)cc4)CC3)nc(N)c2cc1OC | 1.64 | 1.87 | 1.74 |
| O=C(/C=C/c1ccc(CNCCN2CCOCC2)cc1)NCCc1ccccc1 | 0.21 | -1 | 0.2 |
| CCCCCCN1CCC(NCc2ccc(Cl)cc2)CC1 | 7.59 | 7.61 | 4.28 |
| Cc1ccc(NC(=O)c2ccc(CN3CCCN(Cc4cccc(C#N)c4)CC3)cc2)cc1F | 4.02 | 2.41 | 2.02 |
| NC1=NC(c2ccccc2)(c2ccccc2)C(=O)N1Cc1ccccc1Br | 7.09 | 4.75 | 6.62 |
| CCCC(C)NC(=O)[C@H](CC1CCCCC1)NC(=O)c1ccc(O)c(-c2ccc(OC)cc2)c1 (some centres undefined) | 2.7 | 0.19 | 2.85 |
| CCOC(=O)C1=C(C)N=c2sc(=Cc3cc(Cl)ccc3O)c(=O)n2C1c1ccc2c(c1)OCO2 (centres undefined) | 0.16 | 0.7 | 1.37 |
| Cc1cc(C)cc(NC(=S)NCCCCN2CCN(c3cccc(Cl)c3)CC2)c1 | -0.5 | -1.31 | -4.65 |
| COc1ccc2[nH]c(/C=C/c3cccc4ccc(C)nc34)nc2c1 | 2.88 | 2.44 | 0.69 |
| O=C(N[C@H](CC1CCCCC1)C(=O)NC1CCCc2ccccc21)c1ccc(O)c(-c2cccc([N+](=O)[O-])c2)c1 (some centres undefined) | 1.2 | 0.18 | 0.88 |
| COc1ccc(NC(=O)Nc2ccc(-c3ccc(-c4nc5cccc(C)c5[nH]4)s3)cc2)cc1 | 4.04 | 4.64 | 3.71 |
| O=C(NCc1ccccc1)C1Cc2c([nH]c3ccc(Br)cc23)C2(CCN(Cc3ccccc3)CC2)N1 (centres undefined) | 2.61 | 3.23 | 1.63 |
| COc1cccc(CCc2cccc(CNC(C)=O)c2)c1 | 5.81 | 4.65 | 5.68 |
